Screening data as filed in PubChem.
Pf growth 48h: P. falciparum growth inhibition at 48 hours (one generation). P. falciparum luciferase growth in erythrocytes, 48 h. Potency, µM (titrated, usually from 28.7 µM), without a hit: at the highest dose activity change, negative = inhibition, actives largely listed as inhibitors. hit rate 5.9% among 310,000; also: potency is read from the fitted curve at half-maximal effect; % is scaled to controls: 0 for no effect and ±100 for the full control effect
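Growth was read as firefly luciferase luminescence after a 48 h, 37 C, 5% CO2 exposure of compounds to reporter-bearing P. falciparum cultures (0.1% parasitemia, 2% hematocrit final) in Albumax-supplemented RPMI 1640.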
Pf growth 96h: inhibits malaria parasite growth, 96 h; P. falciparum luciferase reporter growth, 96 h; Potency, µM (top dose mostly 28.7 µM), for inactives: top-dose activity change, negative = inhibition, usual class: inhibitors; hit rate 6.9% among 320,000; AID 504834; also: potency is read from the fitted curve at half-maximal effect; % is scaled to controls: 0 for no effect and ±100 for the full control effect
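Two-generation exposure (96 h) targets delayed-death phenotype. Reporter parasites carrying integrated firefly luciferase, in red cells at 2% hematocrit and 0.05% parasitemia final, kept at 37 C, 5% CO2; luminescence loss indicates inhibition.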
Shiga toxin inh: inhibitors of Shiga toxin in Vero cells; inhibition, % at 38.7 µM; Vero cells, Shiga toxin protein synthesis inhibition reporter; hit rate 9.2% among 290,000; in the data active = inhibition mostly above about 28%, no sharp cut-off; inactive = mostly below about 43%; also: 0% is about no effect
CHX counter: affects cycloheximide protein synthesis inhibition readout, counter-screen; cell reporter, cycloheximide protein synthesis inhibition counterscreen; max response, %; hit rate 12% among 300,000; in the data active = max response mostly above about 13%, no sharp cut-off; inactive = mostly below about 14%; also: read at 38.3 µM for the half of the compounds with a filed dose; 0% is about no effect
NS1 inh: inhibitors of influenza NS1 protein function. Potency, µM (top dose mostly 46.1 µM), for the others: at the highest dose activity, positive = more growth. hit rate 0.4% among 270,000; calls by dose curve; also: potency is read from the fitted curve at half-maximal effect; actives are rising curves; nearly all actives have a fitted effect of over 50% in size
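A cell-based growth assay was used: compounds that relieve NS1-induced slow growth of budding yeast raise OD600. Assay medium was yeast nitrogen base with ammonium sulphate and -URA supplement, pH 6.0, with 2% galactose.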
An asterisk follows results filed as active; ? = inconclusive; · = not tested or not shown; [ ] = dose if it differs, or a comment. Shown are actives, neighbours in structure and some others; about 21% of the full set was active somewhere. Unless noted, calls follow the shape of the dose curve; as a rule, active = well fitted inhibition curve with a large enough effect; inconclusive = small, poorly fitted or top-dose-only effect, or another doubt; inactive = no such curve, though single readings can be large or run the other way.

SMILES	Pf growth 48h	Pf growth 96h	Shiga toxin inh	CHX counter	NS1 inh
COc1cc(NC(=O)/C=C/c2ccccc2)c(C(=O)O)cc1OC	3%	35%	10	0	-1%
Cc1ccc(N=CNc2ccc(C)cc2C)c(C)c1	1%	2%	-3	-2	2%
Cc1nc(Cl)c(C(=O)NC(=O)NCc2ccccc2)c(C)c1Cl	6%	13µM*	6	-5	-10%
COc1ccc(/C=N/Nc2nnc(-c3ccccc3)c(=O)[nH]2)cc1	20%	?	2	3	-10%
O=C(NCCC1=CCCCC1)Nc1ccc2nsnc2c1	3%	46%	-3	-4	-2%
Nc1ccc(-c2ncc(-c3ccccc3)o2)cc1	9.3µM*	?	-6	1	1%
O/C(=C\c1nc2ccccc2[nH]1)c1cccs1	?	?	87*	28*	-68%
CN(C)S(=O)(=O)c1cccc(NC(=O)COc2cccc(C#N)c2)c1	22%	8%	3	12	0%
CCCCNC(=S)NC(=O)c1ccccc1Br	8%	-29%	82*	18*	-13%
COc1cc(NC(=O)C/C(C)=N/NC(=O)c2ccccn2)c(OC)cc1Cl	20%	2%	72*	44*	-3%
Cc1ccc(C(=O)Nc2ccc3c(c2)OCO3)cc1	·	-96%	56	25*	-53%
Cc1cccc(Nc2nc(-c3c(C)nc4ccccn34)cs2)c1	?	?	-19	0	-11%
Cc1cc(C(=O)NC2Cc3ccccc3C2)c(C)o1	171%	276%	66*	57*	-39%
COc1ccc(CCNc2cc(C)nc3c(-c4ccccc4OC)cnn23)cc1OC	13µM*	?	-10	11	-6%
Cc1ccc([N+](=O)[O-])cc1NC(=O)CCc1ccccc1	8%	-6%	-13	11	·
Cc1ccc(-c2nc3ccc(Cl)cc3n2OC(=O)N(C)C)cc1	?	·	124*	36	-4%
CN(C)c1ccc(-c2nn3c(C4CCCCC4)nnc3s2)cc1	-5%	?	8	-2	-40%
CCOC(=O)c1ccccc1NC1c2ccccc2C(=O)N1c1ccc(C)cn1 (stereo unspecified)	120%	-24%	39	21*	-85%
CC(C)(C)OC(=O)N1CCC(CNC(=O)c2ccccc2)CC1	-2%	1%	39	-4	-1%
Cc1ccc(CC(=O)NC2CCCc3ccccc32)cc1C (stereo unspecified)	10%	-25%	-6	0	-13%
Cc1ccc(CN2CCN(CC(C)C)C(CCO)C2)s1 (stereo unspecified)	15%	?	82*	39*	-3%
Nc1ccc(N2CCCCC2)c(S(=O)(=O)Nc2ccccc2Cl)c1	4%	24%	18	6	7%
C=CCn1c(SCC(=O)N2CC(=O)Nc3ccccc32)nc2scc(-c3ccccc3)c2c1=O	8.3µM*	4.7µM*	-19	2	?
O=[N+]([O-])c1ccc(NC(=S)NCCc2ccc(Cl)cc2)cc1	2.3µM*	1.9µM*	-7	5	-46%
COc1ccc(-c2cc(=O)oc(-c3cccc(C)c3)n2)cc1	49%	49%	-4	-2	2%
SMILES	Pf growth 48h	Pf growth 96h	Shiga toxin inh	CHX counter	NS1 inh
CCOC(=O)Cc1nnc(NC(=O)C2CCCCC2)s1	23%	3%	4	7	4%
CCOC(=O)c1c(CN2CCCCC2)n(C)c2cc(Br)c(OC)cc12	?	3.3µM*	-28	-4	-1%
Cc1noc(N)c1C(=O)Nc1ccccc1F	-6%	?	-8	-2	-3%
Cc1cc2[nH]c3ccccc3c2cn1	?	?	20	2	14%
O=C(Nc1cccc2ccccc12)N1CCN(c2ccc(F)cc2)CC1	13%	1.5µM*	-11	7	3%
COc1ccc(SCCN2CCN(CCc3ccccc3)CCC2=O)cc1	·	·	0	15	·
Fc1ccccc1Sc1ccccc1CNC1=NCCN1	?	10µM*	12	-1	-34%
COc1ccc(N(CC(=O)Nc2ccccc2C(=O)N2CCCC2)S(C)(=O)=O)cc1	11%	30%	-4	-3	8%
Cc1[nH]n(C(N)=S)c(=O)c1N=Nc1ccccc1C(F)(F)F	-11%	7%	16	20	-83%
CCCC(=O)NC(=S)Nc1ccc(Cl)cn1	8%	-5%	55	30*	-56%
O=S(=O)(c1ccc2[nH]ccc2c1)N1CCCCCC1	-1%	33%	5	1	-2%
CN(C)S(=O)(=O)c1cc(NC(=O)CN2CCN(c3ccccc3)CC2)ccc1Cl	-20%	?	-6	3	-7%
CCNc1nc(NC(C)(C)C)nc(N2CCCC2)n1	1.5µM*	-26%	-4	-3	-16%
NC(=O)c1c(NC(=O)c2ccccc2)sc2c1CCC2	119%	-10%	78*	64*	-13%
Cc1ccnc(SCc2nc3ccccc3s2)n1	·	214%	62*	32*	-48%
Cc1cc(Br)ccc1NC(=O)CSc1nnc(CN2CCOCC2)n1C	-1%	3%	-14	-3	-7%
O=C(O)C1CCCCC1C(=O)Nc1nc(-c2cccs2)cs1 (stereo unspecified)	-7%	-12%	15	-4	-9%
CC(=O)c1cn(CCC(C)C)c(=O)[nH]c1=O	-9%	2%	2	0	9%
Cc1ccc(C2/C(=C(/O)c3ccccc3)C(=O)C(=O)N2CCN2CCOCC2)o1 (stereo unspecified)	31%	-24%	15	20	-11%
O=C(c1ccco1)n1nc(-c2ccco2)nc1SCc1ccccc1	·	-18%	43	19*	-112%
CCOC(=O)CCc1c(C)c2ccc(OC3CCCCC3=O)cc2oc1=O (stereo unspecified)	?	-22%	27	21*	-1%
Cc1ccc(NS(=O)(=O)c2cc(C(=O)NCc3cccnc3)ccc2C)cc1	-20%	8.3µM*	9	-3	-15%
O=c1c2cc(Br)ccc2nc(-c2ccc(Cl)cc2)n1O	0%	0%	-2	1	10%
CC(NC(=O)c1ccc(F)cc1F)C1CC2CCC1C2 (stereo unspecified)	12%	19%	10	-1	-7%
CCc1ccc(OCc2nc(-c3ccccn3)no2)c(Br)c1	89%	4%	24	29*	-95%
CCn1c(C(=O)N2CCC(C(=O)N3CCC4(CC3)OCCO4)CC2)cc2sccc21	0%	-5%	-3	9	0%
O=c1[nH]c(CSc2ccccn2)nc2c1cnn2-c1ccccc1	25%	39%	31*	15	-14%
